Source: PubChem BioAssay AID1159580 (chemical genetic matrix, 2015)
Several values for one entry are separate records, joined by “and”; a condition that tells them apart may be missing. Equal entries are not always repeated. Among all 5,500 compounds or so, about 2,000 (36%) were called active. Not shown: some 18% with an inconclusive outcome. No stated cut-off is given here; in the data, active means normalized growth mostly below about 0.91 (no sharp cut-off); inconclusive means no clear call, values can overlap the other calls; inactive means mostly above about 0.92. Some of the results follow.

Test: chemical genetic growth profiling, strain panel (AID 1159580);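 further: tested at 20 µM; growth read once vehicle control cultures reached saturation at 30 °C; 1 = growth at the plate median or of vehicle wells; lower values mean less growth of the strain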
Details: growth OD

Measured: normalized growth

NCCCC(=O)O
inactive: S. cerevisiae deletion strains, locus YAL013W, strain DEP1, active compounds read low 1 and 0.982 | S. cerevisiae deletion strains, locus YAL040C, strain CLN3, active compounds read low 0.965 | S. cerevisiae deletion strains, locus YBR021W, strain FUR4, active compounds read low 1.01 | S. cerevisiae deletion strains, locus YBR229C, strain ROT2, active compounds read low 1.01 | S. cerevisiae deletion strains, locus YCL029C, strain bik1, active compounds read low 1.04 | S. cerevisiae deletion strains, locus YDL035C, strain GPR1, active compounds read low 1.01 | S. cerevisiae deletion strains, locus YDL074C, strain BRE1, active compounds read low 1.01 | S. cerevisiae deletion strains, locus YDL101C, strain DUN1, active compounds read low 1.01 | S. cerevisiae deletion strains, locus YDL134C, strain PPH21, active compounds read low 1.01 | S. cerevisiae deletion strains, locus YDL185W, strain tfp1, active compounds read low 1.01 | S. cerevisiae deletion strains, locus YDL192W, strain arf1, active compounds read low 1.02 | S. cerevisiae deletion strains, locus YDR101C, strain arx1, active compounds read low 1.03 | S. cerevisiae deletion strains, locus YDR150W, strain NUM1, active compounds read low 1.01 | S. cerevisiae deletion strains, locus YDR162C, strain NBP2, active compounds read low 1 | S. cerevisiae deletion strains, locus YDR318W, strain mcm21, active compounds read low 1.02 | S. cerevisiae deletion strains, locus YDR363W, strain ESC2, active compounds read low 1.02 | S. cerevisiae deletion strains, locus YDR388W, active compounds read low 1.02 | S. cerevisiae deletion strains, locus YDR502C, strain sam2, active compounds read low 1.03 | S. cerevisiae deletion strains, locus YEL061C, strain CIN8, active compounds read low 1 | S. cerevisiae deletion strains, locus YER002W, strain NOP16, active compounds read low 0.993 | S. cerevisiae deletion strains, locus YER110C, active compounds read low 1.04 | S. cerevisiae deletion strains, locus YER155C, strain BEM2, active compounds read low 1.01 | S. cerevisiae deletion strains, locus YER167W, strain BCK2, active compounds read low 1.01 | S. cerevisiae deletion strains, locus YGL078C, strain dbp3, active compounds read low 1.03 | S. cerevisiae deletion strains, locus YGL086W, strain mad1, active compounds read low 1.02 | S. cerevisiae deletion strains, locus YGL248W, strain PDE1, active compounds read low 1.01 | S. cerevisiae deletion strains, locus YGR078C, strain PAC10, active compounds read low 1.01 | S. cerevisiae deletion strains, locus YGR135W, strain pre9, active compounds read low 1.04 | S. cerevisiae deletion strains, locus YGR229C, strain SMI1, active compounds read low 1.03 and 0.998 | S. cerevisiae deletion strains, locus YGR252W, strain gcn5, active compounds read low 1.07 | S. cerevisiae deletion strains, locus YHR030C, strain SLT2, active compounds read low 1.01 | S. cerevisiae deletion strains, locus YHR079C, strain IRE1 (second series), active compounds read low 1.02 | S. cerevisiae deletion strains, locus YHR079C, strain IRE1, active compounds read low 0.994 | S. cerevisiae deletion strains, locus YHR094C, strain hxt1, active compounds read low 1.02 | S. cerevisiae deletion strains, locus YHR129C, strain ARP1, active compounds read low 1 | S. cerevisiae deletion strains, locus YHR200W, strain rpn10, active compounds read low 1.02 | S. cerevisiae deletion strains, locus YIL066C, strain RNR3, active compounds read low 1.01 | S. cerevisiae deletion strains, locus YIL073C, strain SPO22, active compounds read low 1.06 | S. cerevisiae deletion strains, locus YIL125W, strain kgd1, active compounds read low 1.02 | S. cerevisiae deletion strains, locus YIR030C, strain dcg1, active compounds read low 1.04 | S. cerevisiae deletion strains, locus YJL095W, strain BCK1, active compounds read low 1.01 and 0.999 | S. cerevisiae deletion strains, locus YJL134W, strain LCB3, active compounds read low 1.01 | S. cerevisiae deletion strains, locus YJL168C, strain set2, active compounds read low 1.03 | S. cerevisiae deletion strains, locus YJL187C, strain SWE1 (second series), active compounds read low 1.01 | S. cerevisiae deletion strains, locus YJR043C, strain POL32, active compounds read low 1 | S. cerevisiae deletion strains, locus YJR066W, strain TOR1, active compounds read low 0.949 | S. cerevisiae deletion strains, locus YJR075W, strain HOC1, active compounds read low 1.01 | S. cerevisiae deletion strains, locus YKL009W, strain mrt4, active compounds read low 0.999 | S. cerevisiae deletion strains, locus YKL068W, active compounds read low 1.01 | S. cerevisiae deletion strains, locus YKL085W, strain MDH1 (second series), active compounds read low 1 | S. cerevisiae deletion strains, locus YKL085W, strain MDH1, active compounds read low 1 | S. cerevisiae deletion strains, locus YKL190W, strain CNB1, active compounds read low 1 | S. cerevisiae deletion strains, locus YKR001C, strain vps1, active compounds read low 1.03 | S. cerevisiae deletion strains, locus YLR039C, strain RIC1, active compounds read low 0.999 | S. cerevisiae deletion strains, locus YLR058C, strain SHM2, active compounds read low 1.01 | S. cerevisiae deletion strains, locus YLR102C, strain apc9, active compounds read low 1.03 | S. cerevisiae deletion strains, locus YLR113W, strain HOG1, active compounds read low 0.996 | S. cerevisiae deletion strains, locus YLR262C, strain YPT6, active compounds read low 1 | S. cerevisiae deletion strains, locus YLR268W, strain sec22, active compounds read low 1.03 | S. cerevisiae deletion strains, locus YLR330W, strain CHS5, active compounds read low 1 | S. cerevisiae deletion strains, locus YLR342W, strain FKS1 (second series), active compounds read low 0.994 | S. cerevisiae deletion strains, locus YLR371W, strain rom2, active compounds read low 1.03 | S. cerevisiae deletion strains, locus YLR418C, strain cdc73, active compounds read low 1.08 | S. cerevisiae deletion strains, locus YML016C, strain PPZ1, active compounds read low 1.01 | S. cerevisiae deletion strains, locus YML032C, strain rad52, active compounds read low 1.04 | S. cerevisiae deletion strains, locus YML124C, strain tub3, active compounds read low 1.03 | S. cerevisiae deletion strains, locus YMR078C, strain ctf18, active compounds read low 1.03 | S. cerevisiae deletion strains, locus YMR223W, strain ubp8, active compounds read low 1.02 | S. cerevisiae deletion strains, locus YMR263W, strain SAP30, active compounds read low 1.01 | S. cerevisiae deletion strains, locus YMR307W, strain GAS1, active compounds read low 1.02 | S. cerevisiae deletion strains, locus YNL067W, strain RPL9B, active compounds read low 1.01 | S. cerevisiae deletion strains, locus YNL128W, strain TEP1, active compounds read low 1.02 and 0.979 | S. cerevisiae deletion strains, locus YNL153C, strain GIM3, active compounds read low 1.01 | S. cerevisiae deletion strains, locus YNL175C, strain NOP13, active compounds read low 0.995 | S. cerevisiae deletion strains, locus YNL183C, strain NPR1, active compounds read low 0.918 | S. cerevisiae deletion strains, locus YNL197C, strain WHI3, active compounds read low 0.975 | S. cerevisiae deletion strains, locus YNL224C, strain SQS1, active compounds read low 1.02 | S. cerevisiae deletion strains, locus YNL233W, strain BNI4, active compounds read low 1 | S. cerevisiae deletion strains, locus YNL250W, strain rad50, active compounds read low 1.03 | S. cerevisiae deletion strains, locus YNL271C, strain bni1, active compounds read low 1.03 | S. cerevisiae deletion strains, locus YNL298W, strain CLA4, active compounds read low 1.05 | S. cerevisiae deletion strains, locus YNL307C, strain MCK1, active compounds read low 1.03 | S. cerevisiae deletion strains, locus YNL322C, strain KRE1, active compounds read low 1.01 and 0.99 | S. cerevisiae deletion strains, locus YNR052C, strain pop2, active compounds read low 1.02 | S. cerevisiae deletion strains, locus YOL006C, strain TOP1, active compounds read low 1.03 | S. cerevisiae deletion strains, locus YOL012C, strain htz1 1.29 | S. cerevisiae deletion strains, locus YOL147C, strain pex11, active compounds read low 1.04 | S. cerevisiae deletion strains, locus YOR061W, strain CKA2, active compounds read low 1.01 | S. cerevisiae deletion strains, locus YOR069W, strain VPS5, active compounds read low 1 | S. cerevisiae deletion strains, locus YOR083W, strain WHI5 (second series), active compounds read low 0.99 | S. cerevisiae deletion strains, locus YOR136W, strain idh2, active compounds read low 1.02 | S. cerevisiae deletion strains, locus YOR144C, strain elg1, active compounds read low 1.03 | S. cerevisiae deletion strains, locus YOR184W, strain ser1, active compounds read low 1.03 | S. cerevisiae deletion strains, locus YOR231W, strain MKK1, active compounds read low 1 | S. cerevisiae deletion strains, locus YOR316C, strain cot1, active compounds read low 1.03 | S. cerevisiae deletion strains, locus YPL055C, strain LGE1, active compounds read low 1.03 | S. cerevisiae deletion strains, locus YPL241C, strain CIN2, active compounds read low 0.999 | S. cerevisiae deletion strains, locus YPL256C, strain CLN2, active compounds read low 0.985 | S. cerevisiae deletion strains, locus YPR119W, strain clb2, active compounds read low 1.02 | S. cerevisiae deletion strains, locus YPR141C, strain kar3, active compounds read low 1.02 | S. cerevisiae deletion strains, locus YPR163C, strain tif3, active compounds read low 1.04 | S. cerevisiae deletion strains, locus YPR167C, strain met16, active compounds read low 1.02 | S. cerevisiae deletion strains, strain wtn01, active compounds read low 1.03 | S. cerevisiae strains, strain wild type, active compounds read low 1.01
